Results from PubChem BioAssay AID485350 (ICCB-Longwood Screening Facility, Harvard Medical School, 2010).
About 95 (0.1%) of roughly 84,000 compounds were called active. No stated cut-off is given here; in the data, active means inhibition above about 25% (passing the limit was not always enough); inactive means the rest. The entries come from a sample that favours actives as a whole.

What follows are molecules tested on BasE (2,3-dihydroxybenzoate-AMP ligase), Acinetobacter baumannii ATCC 17978 (assay: BasE siderophore enzyme inhibitors, primary screen, biochemical, Acinetobacter baumannii ATCC 17978, fluorescence polarization (AID 485350;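 further: 0% = negative plate control signal and 100% = positive plate control signal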)). Conditions: purified BasE, fluorescence polarization binding displacement; active compounds read high; concentration not given here.

inhibition, inactive:
CCCN(CCC)Cc1ccc(CNc2nc(-c3ccc(OC)cc3)no2)o1 -0.49%
CCN(CC)Cc1cc(C(=O)O)co1 -4.35%
COc1ccc(S(=O)(=O)N(C)CC(=O)N2CCCC2)cc1 -1.85%
Cc1cc(C)n(-c2ccc(C(=O)OCC(=O)C(C)(C)C)cc2)n1 -0.47%
C/C(=N\NC(=O)NC1CCCCC1)c1ccc(OC(F)F)cc1OC(F)F 1.32%
CC1CN(C(=O)COC(=O)c2cccc3ccccc23)CC(C)O1 (stereo not drawn) 1.48%
O=C(Nc1ccncc1)OCCc1ccccn1 4.83%
CCNC(=O)c1ccc(OCc2c(C)noc2C)c(OC)c1 -0.55%
CCC(CO)n1c(SCC(=O)Nc2ccc(C)c(C)c2)nc2cc(OC)c(OC)cc2c1=O (stereo not drawn) 1.28%
Cc1ccc(S(=O)(=O)N(C)CC(=O)O)cc1 0.19%
CCCCN(C)S(=O)(=O)c1ccc2c(c1)CCN2C(=O)CCC(=O)O 1.97%
Cc1nn2cnnc2c(C)c1CCC(=O)NCCCc1ccccc1 -4.03%
C=CCN(CC=C)C(=O)CSc1nnc2c3ccccc3n(C)c2n1 4.82%
COc1ccc(C)cc1NC(=O)C(OC(=O)c1ccc(Br)o1)c1ccccc1 (stereo not drawn) -0.6%
CNC(=O)c1ccc(N2CCOc3ccc(Cl)cc32)s1 -0.32%
CC(=O)NCCC(=O)Nc1nccs1 -1.55%
C=CCN1C(=O)S/C(=C\c2ccc(OCC(=O)OC)cc2)C1=O 0.73%
C=CCn1c(CCSCc2ccc(OC)cc2)n[nH]c1=S -0.73%
Cc1ccsc1C(=O)OCc1nc2sc3c(c2c(=O)[nH]1)CCCC3 -0.18%
O=C(CCC1CC(=O)OC1c1ccccc1)Nc1nccs1 (stereo not drawn) 0.54%
NC(=O)CSc1nnc(SCCOc2ccccc2)s1 0.35%
Cc1ccc(NC(=O)CCn2c(=O)sc3ccccc32)cc1C 2.16%
Cc1cc(N2CCN(C)CC2)nc2ccc(NC(=O)NC3CCCC3)cc12 -2.82%
Cc1cc(C)nc(SCC(=O)OCC(=O)N2CCc3ccccc32)n1 -2.45%
Cc1cc(C)n(C(=O)N2c3ccccc3Sc3ccccc32)n1 2.13%
CCCCn1c(N)c(N(C(=O)c2ccc(Cl)c(Cl)c2)C2CCCC2)c(=O)[nH]c1=O 2.21%
Cc1ccc(Nc2nc(N)nc(CSc3nc4c(n3-c3ccccc3)CCCC4)n2)cc1 -1.36%
Cc1ccc(/C=C/C(=O)OCC(=O)c2cc(C)c(C)cc2C)o1 1.01%
CC(Sc1nnc(N)s1)C(=O)NCCC1=CCCCC1 (stereo not drawn) 2.13%
C/C(=N/NC(=O)CCc1ccccc1)C1CC1 2.92%
C(=N\n1cnnc1)/c1ccc(OC2OCCOC2Oc2ccc(/C=N/n3cnnc3)cc2)cc1 (stereo not drawn) 1.12%
Cc1nn(CCC#N)c2nc(-c3ccc(F)cc3)cc(C(=O)O)c12 0.45%
O=C(OCCN1CCCCC1)c1ccc(F)cc1 -3.82%
Cc1ccc2cc(C#N)c(NCCNC(=O)Nc3ccccc3C)nc2c1 4.18%
CC1CN(C(=O)CSc2nc3scc(-c4ccccc4)c3c(=O)n2N)CC(C)O1 (stereo not drawn) 1.03%
COc1ccccc1NC(=O)c1ccc(N2CC3CC(C2)c2cccc(=O)n2C3)c(NC(=O)c2cccnc2)c1 (stereo not drawn) -1.5%
Cc1ccc(N=C2C(=O)N(CN3CCCC(C)C3)c3ccccc32)cc1 (stereo not drawn) 0.38%
CC(=O)NCc1ccc(-c2csc(CC(=O)Nc3ccc(C)cc3C)n2)o1 0.82%
COC(=O)c1ccc(/C=N/O)cc1 1.3%
CN(C)S(=O)(=O)c1ccc(C(=O)OCC(=O)N2CCCCC2)cc1 0.92%
CCOC(=O)C1=C(CN2CCn3cccc3C2C)NC(=O)NC1c1ccc(Cl)cc1 (stereo not drawn) -0.37%
CC(C)CN(CC(C)C)C(=O)C1CCN(S(=O)(=O)c2cccc3nsnc23)CC1 -0.22%
CCOCCCNc1nc2ccccc2nc1NS(=O)(=O)c1cccc2nsnc12 0.69%
COC(=O)C1=CN(C(C)C)C=C(C(=O)OC)C1c1cccs1 -11.7%
C=CCN(S(=O)(=O)c1ccc(Cl)cc1)S(=O)(=O)c1ccccc1OC 5.47%
S=C(Nc1cccnc1)Nc1ccccc1N1CCCCC1 3.7%
O=C(OCC(=O)N1CCOCC1)c1ccc(Cl)cc1 0.53%
O=C(CCNC(=O)NC12CC3CC(CC(C3)C1)C2)Nc1ccc(-n2cnnn2)cc1 2.05%
COCCn1c(C)cc(C(=O)CSc2nc(C)c(C)n2C2CCCCC2)c1C -0.27%
Cc1ccccc1Nc1nc(N)nc(Cn2cc(Br)ccc2=O)n1 2.02%
Cc1cc(C(=O)OCC(=O)c2cc(C)n(-c3ccc(Cl)cc3)c2C)no1 1.57%
Cc1ccc(N2C(=O)CCC(C(=O)OCc3nnc(-c4ccccc4)o3)C2c2cccs2)cc1 (stereo not drawn) 1.51%
C(=C\c1ccccc1)/CNCCCN1CCOCC1 0.89%
O=C1Nc2ccccc2OC1CC(=O)N1CCN(Cc2ccc3c(c2)OCO3)CC1 (stereo not drawn) -0.54%
CC1CN(C(=O)Cn2nc(-c3cccc(-n4cccc4)c3)oc2=O)CC(C)O1 (stereo not drawn) -1.31%
FC(F)Oc1ccc(-c2csc(=Nc3cccnc3)n2C2CC2)cc1 3.62%
O=C(O)c1cccnc1SCc1cc(=O)n2cc(Br)ccc2n1 1.25%
O=C1CCC2(C(=O)OCCCn3c(=O)[nH]c4ccccc43)Sc3ccccc3N12 (stereo not drawn) 1.34%
O=C(CSc1nc2cc3c(cc2c(=O)n1Cc1ccc2c(c1)OCO2)OCO3)NCCc1ccccc1 0.07%
COC(=O)CCC1(C(=O)O)CCOC(C)(C)C1 (stereo not drawn) 0.97%
COC(=O)c1cc(S(=O)(=O)N(CCCN2CCOCC2)C2CCN(C)CC2)cn1C -0.33%
CN(CC(=O)Nc1ccccc1Cl)Cn1nc(-c2ccco2)oc1=S 1.44%
O=C(c1cc(Cl)c(O)c(Cl)c1)N1CCc2ccccc2C1 3%
